This is one part of a sample in which hits are shown more often than they occur.
mcGAS RapidFire – inhibitors of mouse cGAS; AID 1259397; inhibition, % at 12.5 µM; Q8C6L5; recombinant mouse cGAS, cGAMP by RapidFire MS; 130,000 compounds, 0.18% hits;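 active = inhibition of cGAS enzyme activity at or above 60%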;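 note: enzyme stimulated by 45 bp dsDNA with ATP and GTP substrates; cGAMP share of summed cGAMP plus half ATP and half GTP signals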
Target sequence (Q8C6L5 whole entry, looked up): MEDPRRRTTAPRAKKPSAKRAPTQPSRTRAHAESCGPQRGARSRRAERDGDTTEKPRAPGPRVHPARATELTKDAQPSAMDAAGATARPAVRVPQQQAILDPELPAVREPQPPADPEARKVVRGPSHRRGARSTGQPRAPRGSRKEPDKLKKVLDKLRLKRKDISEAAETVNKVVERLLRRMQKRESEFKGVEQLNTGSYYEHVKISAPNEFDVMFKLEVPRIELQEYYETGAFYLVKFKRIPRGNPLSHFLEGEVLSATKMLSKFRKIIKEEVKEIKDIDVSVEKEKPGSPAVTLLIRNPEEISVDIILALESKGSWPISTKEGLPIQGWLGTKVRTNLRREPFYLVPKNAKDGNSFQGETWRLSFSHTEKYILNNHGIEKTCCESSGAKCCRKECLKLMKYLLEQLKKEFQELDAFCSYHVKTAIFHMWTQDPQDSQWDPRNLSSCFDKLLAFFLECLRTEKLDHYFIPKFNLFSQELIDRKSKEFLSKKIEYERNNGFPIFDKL
* = called active by the depositor; ! = not confirmed by another sample.

SMILES	mcGAS RapidFire
COCC1CCN(C(=O)c2ccc(OC3CCN(S(C)(=O)=O)CC3)c(Cl)c2)C1 (centres undefined)	6.8
COCCNC(=O)c1cc(N2CCCN(C)CC2)ccn1	-16.4
CN(Cc1cnn(C)c1)C(=O)C1CCCN(C(=O)Nc2ccccc2)C1 (centres undefined)	-5.6
CCOC(=O)CN1C(=O)CSC1=CC#N	82.5*
CCOC(=O)C=C1SCC(=O)N1CC(=O)OCC	-7.8
O=C(c1c(O)c2ccccc2oc1=O)C1CCC1	-2.0
CCCN1CCCC1C(=O)N1CCCN(Cc2nccn2C)CC1 (centres undefined)	93.6*
C=CCNS(=O)(=O)C1CON(C)C1c1ccc(C#N)cc1 (centres undefined)	-4.8
CC(Oc1cccc(Br)c1)C(=O)NCCNC(=O)c1nc(Cn2cc(Cl)cn2)no1 (centres undefined)	-7.9
Cc1cc2nc3c(=O)[nH]c(=O)nc-3n(C)c2cc1C=O	91.1*
O=S(=O)(NCC1CCN(c2ncccn2)CC1)c1ccc(OC(F)(F)F)cc1	-6.9
CCOC(=O)c1nn(-c2ccccc2)c(=O)cc1OS(=O)(=O)c1cccs1	0.5
O=C1CNc2c(c(=O)oc3ccccc23)N1	95.6*
CC(C)(C)OC(=O)Nc1ccncc1C(=O)c1ccccc1	-20.5
O=c1oc2ccc(O)cc2c2c1NCCC2	-26.4
CCc1nn2c(N)c(C=C3C=CC(=O)C=C3)c(=O)nc2s1	89.4*
O=C(c1ccc(N2CC(O)C2)nc1)N1CCCN(c2ncccn2)CC1	79.5*
CC1CC(Sc2nnc(C(C)C)n2C2CC2)C(=O)O1 (centres undefined)	-15.5
COc1cc(C)c(S(=O)(=O)Nc2c(F)cccc2F)cc1OC	86.7*
Oc1c(Br)cc(C=NNc2ccccn2)cc1Br	73.7*
Cc1ccccc1C(=O)O/N=C1/C(=O)c2ccccc2-c2ccccc21	70.4*
CNC(=O)c1cccc(CNc2cc(OC)ncn2)c1	-4.9
CC(N)=C(C#N)C(=O)COC(=O)c1ccc(C)s1	-4.4
Nc1c(C=C2C=CC(=O)C=C2)c(=O)nc2sc(-c3ccccc3Cl)nn12	50.1
CCOC(=O)c1cccc2c1-c1ccccc1/C2=N/O	-15.8
SMILES	mcGAS RapidFire
Cn1c(-c2ccc(F)cc2)csc1=N	-5.5
CC(c1ccc(Cl)cc1)C(C)N(C)C(=O)NCc1nccn1C (centres undefined)	-11.4
CC(C)(C)[C@H](NS(=O)(=O)c1ccc(CCCCl)cc1)C(N)=O	-26.6
COCCc1nc2ccc(C(=O)N3CCN(c4ccccc4C)CC3C)cc2o1 (centres undefined)	-5.8
N#CCCCCS(=O)(=O)Nc1ccc(N2CCCC2)c(F)c1	62.7*
O=C(NCc1nncn1C1CCCCC1)c1n[nH]c2c1CCC2	-22.3
Cc1nc(N)nc(C)c1CC(=O)N1CCOC(C(F)(F)F)C1 (centres undefined)	-18.8
COC(=O)C1=C(C)NC(C)=C(C(=O)OC)C1c1ccccc1[N+](=O)[O-]	73.2*!
CCOc1cccc(CNC2CCCc3c2cnn3-c2cc(F)cc(F)c2)c1O (centres undefined)	2.3
O=C(Nc1cccc(NC(=O)C2CC2)c1)c1ccccc1	-15.8
COCCn1cc(NC(=O)NCc2ccc(F)cc2)c2ccccc21	-5.5
CC1(C)C=NC2(CCN(C(=O)c3ccc(=O)[nH]c3)CC2)S1	-0.3
O=C(O)c1cccc(-c2csc(/C=C/c3cccnc3)n2)c1	-19.9
CCN(CC)CCC(C#N)(C(=O)c1ccccn1)c1ccccc1 (centres undefined)	-4.5
CCOC(=O)C1=C(C)NC(C)=C(C(=O)OC)C1c1cccc([N+](=O)[O-])c1 (centres undefined)	-13.1
CCOC(=O)Cn1nc(C)c(C)c(C#N)c1=O	-7.0
C/C(=N/OC(=O)c1ccccc1C)c1ccc(Cl)cc1Cl	-2.1
O=C(NCc1cn2cc(Cl)ccc2n1)C1CC2CCCC(C1)C2=O (centres undefined)	0.7
CN(CCCc1ccccc1)CC(=O)NC1(C#N)CCCCC1	-1.7
CNc1nnc(SCc2cc(=O)n3c(n2)sc2ccccc23)s1	5.5
CC1=C(c2ccccc2)[N+](=O)C2(CCCC2)N1[O-]	64.1*
Cn1c2c(c3cc(-c4cccc5c4CCNC5)ccc31)CCCC2=O	-12.6
O=C1CN(c2ccc(C(=O)N3CCCN(c4ncccn4)CC3)cn2)CCN1	-7.0
c1coc(-c2cc(C3CCN(C[C@@H]4CCCN5CCCC[C@H]45)CC3)[nH]n2)c1	0.3
Cc1cc(NN=Cc2ccccn2)nc2ccccc12	-3.4
SMILES	mcGAS RapidFire
N#Cc1cccc(NC(=O)c2csc(-c3ccsc3)n2)c1	-7.5
O=C1C=CC2=C3c4cc(O)c(O)cc4CC3(O)COC2=C1O (centres undefined)	97.3*
CCn1nc(C)c(-c2cc(C(=O)O)[nH]n2)c1C	7.2
COCCOC(=O)C1=C(C)N(C)C(=O)NC1c1ccccc1[N+](=O)[O-] (centres undefined)	-7.6
CCOc1ccc(C(=O)N2CCN(c3ncccn3)CC2)cc1	-1.3
COc1ccc(NS(=O)(=O)c2cc(C)ccc2C)cc1OC	-8.9
C#CCN(Cc1nc(-c2ccccc2C)oc1C)C1CCCCC1	-1.6
CCN(CC)CCNC(=O)c1cc(N2CCCCCC2)ccn1	-18.8
O=C(Nc1cccc(F)c1)N1CCc2nc(Nc3cc(Cl)cc(Cl)c3)ncc2C1	-4.0
C=CCn1c(SCC(=O)NC2CCCC2)nc2sc3c(c2c1=O)CCCC3	2.6
CC1=C(c2ccc(F)cc2)[N+](=O)C(C)(C)N1[O-]	-9.1
COc1cc(/C=N\Nc2ncnc3nc[nH]c23)cc(Br)c1O	3.2
Cc1ccc(-n2c(C3CCCCC3)n[nH]c2=S)cc1	-5.2
O=S(=O)(CC1CCCO1)Nc1ccc(N2CCCC2)c(Cl)c1 (centres undefined)	-21.8
O=C(NCCN1CCCCC1)c1cc(N2CCCN3CCC[C@H]3C2)ccn1	78.0*
CCc1oc(C(=O)OC)cc1COc1cccc(CO)c1	-12.7
Cc1ccc(NS(=O)(=O)c2ccc(Cl)c(C(=O)N3CC(C)OC(C)C3)c2)cc1C (centres undefined)	1.0
Cc1nc2c(cc(OS(=O)(=O)c3cccs3)c3ccsc32)s1	62.0*
Cn1ccnc1CN1CCCC(CCNS(C)(=O)=O)C1 (centres undefined)	-4.3
Cc1cc2nc(-c3ccccc3)c(=O)n(C)c2cc1C	2.2
CC1CN(C2CCN(C(c3ccccc3)C(C)C)CC2)CCO1 (centres undefined)	-1.9
COc1ccc(C2=C(C)N([O-])C(C)(C)[N+]2=O)cc1	-6.8
CC(C)(C)OC(=O)Nc1ccsc1Br	65.6*!
N#Cc1cccc(S(=O)(=O)Nc2c(F)cccc2N2CCCC2)c1	-0.7
Cc1cc2nc3c(=O)[nH]c(=O)nc-3n(CC(O)C(O)C(O)CO)c2cc1C (centres undefined)	4.2
SMILES	mcGAS RapidFire
Cc1cccc(OCC(=O)NCc2cnc3c(C)cccn23)c1C	-15.0
NCC(CO)Cc1ccccc1F (centres undefined)	-3.8
COC(=O)c1cccc(OCC(O)Cn2c(C)[n+](C)c3ccccc32)c1 (centres undefined)	-50.8
Cn1ccsc1=NC(=O)c1ccc(NC(=O)OC(C)(C)C)cc1	-14.1
Nc1c(C=C2C=CC(=O)C=C2)c(=O)nc2sc(-c3ccccc3)nn12	51.3
O=C(CNC(=O)C1c2ccccc2Oc2ccccc21)NCc1ccco1	-1.5
COc1ccccc1NS(=O)(=O)c1cc(F)ccc1F	4.4
CCCCc1nc(CN2CCCN(Cc3nccn3C)CC2)no1	-28.2
Cc1nc2c(cc(O)c3ccsc32)s1	-4.9
CCN(CC(=O)NC1CCS(=O)(=O)C1)S(=O)(=O)c1cccs1 (centres undefined)	-2.1
